{
  "source": "PubChem BioAssay (NCATS)",
  "note": "Records with an inconclusive call do not appear. Activity calls are given as the source filed them. Calls come from the whole dose curve; as a rule, active = well fitted inhibition curve with a large enough effect; inconclusive = small, poorly fitted or top-dose-only effect; inactive = flat fitted curve, though single readings scatter. Square brackets hold non-standard residues; d marks the D form. Peptide text beside a SMILES is read from it. PhLac = O=C(O)[CH](O)Cc1ccccc1; NMeV = CN[CH](C(=O)O)C(C)C",
  "data": [
    {"tested_on": "CRL-7250", "assay": "qHTS assay to identify novel small-molecules to repurpose for Merkel cell carcinoma treatment (AID 1296009); note: nearly all actives have a fitted effect of over 60% in size", "details": "MCC and control cell lines, CellTiter-Glo viability, 72 h; series mostly up to 92 µM; activity change, negative = cytotoxicity: at the top concentration", "how_it_was_run": "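Viability readout: ATP luminescence (CellTiter-Glo) after 72 hr drug exposure at 37 degree celsius. Dose-response format was 8 points for NPC and 11 points for MIPE; data normalized to in-plate controls.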", "values": [
      {"compound": "CC[C@H]1OC(=O)[C@H](C)[C@@H](OC2C[C@@](C)(OC)[C@@H](O)[C@H](C)O2)[C@H](C)[C@@H](OC2O[C@H](C)C[C@H](NC)[C@H]2O)[C@](C)(O)C[C@@H](C)CN(C)[C@H](C)[C@@H](O)[C@]1(C)O", "note": "(some centres not stated)", "outcome": "inactive"},
      {"compound": "C=C(CO)C(=O)O[C@H]1C[C@@]23O[C@@H]2CC/C(=C/[C@H]2OC(=O)C(=C)[C@H]12)CO[C@H]3O", "outcome": "inactive"},
      {"compound": "C=C1CC[C@H]2[C@@H](/C=C(\\C)C(=O)[C@@]3(OC(C)=O)C[C@H](C)[C@H](OC(C)=O)[C@@H]3[C@H]1OC(C)=O)C2(C)C", "outcome": "inactive [at 17.4 µM]"},
      {"compound": "C[C@H]1/C=C/C=C/C=C/C=C/C=C/[C@@H](O)[C@H](C(=O)O)[C@H](O)C[C@H](O)CCC[C@H](O)C[C@H](O)C[C@H](O)[C@@H](C)C(=O)O[C@@H]1C", "outcome": "inactive [at 17.4 µM]"},
      {"compound": "CC1(C)CCCC2(C)C=C(C(=O)O)C(O)CC12", "note": "(configuration not stated)", "outcome": "inactive"},
      {"compound": "CCCCCOC(=O)Nc1nc(=O)n(C2O[C@H](C)[C@@H](O)[C@H]2O)cc1F", "note": "(some centres not stated)", "outcome": "inactive"},
      {"compound": "C=C(C(=O)OC)[C@]12O[C@@](C)(CC[C@@]3(O)/C(=C\\C)C(=O)O[C@]3(C)C[C@@H]1OC(=O)C(CO)CN1CCCC1C(=O)O)CC2=O", "note": "(some centres not stated)", "outcome": "inactive [at 17.4 µM]"},
      {"compound": "CC(C)C(C(=O)N1CCCC1C(=O)O)N(C)C(=O)C(O)Cc1ccccc1", "note": "(configuration not stated) (H-[PhLac]-[NMeV]-Pro-OH; configuration not given here)", "outcome": "inactive"},
      {"compound": "COc1ccc(/C=C\\C(=O)O)c(O[C@@H]2O[C@H](CO)[C@@H](O)[C@H](O)[C@H]2O)c1", "outcome": "inactive"},
      {"compound": "Cc1ncc(Cl)cc1NCc1ccc(C(=O)NC(CC2CCCC2)C(=O)NC2CC2)s1", "note": "(configuration not stated)", "outcome": "inactive"},
      {"compound": "CC1OC(OC2C(OC3C(O[C@H]4CC[C@@]5(C)C(CC[C@]6(C)C5CC=C5C7CC(C)(C)CC(O)[C@]7(C)CC[C@]56C)C4(C)C)OC(C(=O)O)C(O)C3O)OCC(O)C2O)C(O)C(O)C1O", "note": "(some centres not stated)", "outcome": "inactive [at 9.27 µM]"},
      {"compound": "C/C=C/C=C/C1=C2C(=O)C3(C)C4C(C(=O)CC(O)/C=C/C)=C(O1)C1(C)C2C2(C)OC1(O)C4(C)OC23O", "note": "(configuration not stated)", "outcome": "inactive [at 17.4 µM]"},
      {"compound": "COC1C=C(C)C(O)(CO)C2(C)CCCC(C)(C)C12", "note": "(configuration not stated)", "outcome": "inactive"},
      {"compound": "CCc1cc2c(cc1CC)CC(NCC(O)c1ccc(O)c3[nH]c(=O)ccc13)C2", "note": "(configuration not stated)", "outcome": "inactive"},
      {"compound": "COC1OC(O)C2(CCC3(O2)C(C)CC2OC(=O)C4(C)CCCC3(C)C24)C1O", "note": "(configuration not stated)", "outcome": "inactive"},
      {"compound": "OC[C@H]1O[C@@H](OC[C@H]2O[C@@H](OCc3ccccc3)[C@H](O)[C@@H](O)[C@@H]2O)[C@H](O)[C@@H](O)[C@@H]1O", "outcome": "inactive [at 17.4 µM]"},
      {"compound": "COc1cc(C2OCC3(O)C(c4ccc(O[C@@H]5O[C@H](CO)[C@@H](O)[C@H](O)[C@H]5O)c(OC)c4)OCC23O)ccc1O", "note": "(some centres not stated)", "outcome": "inactive [at 17.4 µM]"},
      {"compound": "NC(=O)NCCCC(NC(=O)Cc1ccccc1)C(=O)O", "note": "(configuration not stated)", "outcome": "inactive"},
      {"compound": "Nc1nc2c(s1)CCN(Cc1ccc(Cl)cc1)CC2", "outcome": "inactive"},
      {"compound": "Cc1ccc(NC(=O)C(=O)NC2CC(C)(C)NC(C)(C)C2)cc1", "outcome": "inactive"},
      {"compound": "C=C(C)C1CCC2(C(=O)O[C@@H]3O[C@H](CO[C@@H]4O[C@H](CO)[C@@H](O)[C@H](O)[C@H]4O)[C@@H](O)[C@H](O[C@@H]4O[C@@H](C)[C@H](O)[C@@H](O)[C@H]4O)[C@H]3O)CCC3(C(=O)O)C(CCC4C5(C)CCC(O)C(C)(C)C5CCC43C)C12", "note": "(some centres not stated)", "outcome": "inactive [at 9.27 µM]"},
      {"compound": "COC(=O)c1cc(Br)cnc1N1CCC(NC2CCCCC2)C(O)C1", "note": "(configuration not stated)", "outcome": "inactive"},
      {"compound": "COc1cccc(C(=O)N2CCN(C(=O)COc3cccc(C)c3)CC2)c1OC", "outcome": "inactive"},
      {"compound": "Cc1cc(O)cc(O[C@@H]2O[C@H](CO)[C@@H](O)[C@H](O)[C@H]2O)c1", "outcome": "inactive"},
      {"compound": "NC(Cc1c[nH]c2ccccc12)C(=O)NC(CCC(=O)O)C(=O)O", "note": "(configuration not stated)", "outcome": "inactive"},
      {"compound": "CC(C)/C=C1/NC(=O)C(C(C)C)n2c1nc1c(O)cccc1c2=O", "note": "(configuration not stated)", "outcome": "inactive"},
      {"compound": "CC1(C)NC2N(C1=O)c1ccccc1C2(O)CC(C(=O)O)n1cnc2ccccc2c1=O", "note": "(configuration not stated)", "outcome": "inactive [at 17.4 µM]"},
      {"compound": "COc1c(O)cc2c(c1O)C(=O)O[C@H](C)[C@H]2O", "outcome": "inactive"},
      {"compound": "COc1ccc2c(c1)O[C@H](O[C@@H]1O[C@H](CO)[C@@H](O)[C@H](O)[C@H]1O)C(=O)N2", "outcome": "inactive"},
      {"compound": "CCC(O)C(C)C1CCC(C(C)C(=O)O)O1", "note": "(configuration not stated)", "outcome": "inactive"},
      {"compound": "COc1cc(CCc2ccccc2)c(C(=O)O)c2c1CC(C(C)(C)O)O2", "note": "(configuration not stated)", "outcome": "inactive"},
      {"compound": "COc1cc(CC(COC2OC(CO)C(O)C(O)C2O)c2cc(/C=C/CO)cc(OC)c2O)ccc1O", "note": "(configuration not stated)", "outcome": "inactive [at 17.4 µM]"}
    ]}
  ]
}
